Laboratory results as given in PubChem BioAssay (NCI).
This is part of a sample that, as a whole, favours compounds with a hit. Of some 83,000 tested, about 20% had one in any assay.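 Growth was measured after 48 h exposure to one concentration of compound in 96-well plates. Values under 10 count as active.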 The source made the active and inactive calls.

Columns and labels:
Assay in all cases: NCI-60 one-dose screen, 48 h (100 = growth as untreated, 0 = no growth, -100 = all killed)
Conditions in all cases: 10 µM unless noted
HCT-15 colon = system: HCT-15 colon
HT29 colon = system: HT29 colon
SNB-75 CNS = system: SNB-75 CNS
SNB-19 CNS = system: SNB-19 CNS
U251 CNS = system: U251 CNS
SK-MEL-5 melanoma = system: SK-MEL-5 melanoma
UACC-62 melanoma = system: UACC-62 melanoma
LOX IMVI melanoma = system: LOX IMVI melanoma
SK-MEL-28 melanoma = system: SK-MEL-28 melanoma

Measured: growth

Fc1ccc2[nH]cc(SSc3c[nH]c4ccc(F)cc34)c2c1
inactive: HCT-15 colon 25.8% | HT29 colon 39.2% | SNB-75 CNS 64.1% | SNB-19 CNS 41.1% | U251 CNS 13.8% | SK-MEL-5 melanoma 70% | UACC-62 melanoma 63.8% | LOX IMVI melanoma 25.5% | SK-MEL-28 melanoma 75.6%

COc1cc(-c2ccc3c(c2)NC(=O)/C3=C\c2ccc[nH]2)ccc1O
inactive: HCT-15 colon 14.1% | HT29 colon 18.9% | SNB-75 CNS 47.2% | SNB-19 CNS 34.8% | U251 CNS 15.4% | UACC-62 melanoma 32.2% | SK-MEL-28 melanoma 37.5%
active: SK-MEL-5 melanoma -27.5% | LOX IMVI melanoma -8.36%

COc1cc(/C=C/C(=O)Nc2cccnc2Nc2ccc(F)cc2)cc(OC)c1OC
inactive: HCT-15 colon 99% | HT29 colon 91.2% | SNB-75 CNS 97% | SNB-19 CNS 91.1% | U251 CNS 70.8% | SK-MEL-5 melanoma 95.8% | UACC-62 melanoma 94.7% | LOX IMVI melanoma 100% | SK-MEL-28 melanoma 103%

COc1ccc(-n2nc(C)c3c(Nc4ccc(NC(=O)Nc5cccc(C(F)(F)F)c5)cc4)ncnc32)cc1
active: HCT-15 colon 2.47% | HT29 colon 1.63% | SNB-75 CNS -7.61% | U251 CNS -49.7% | SK-MEL-5 melanoma -66.5% | UACC-62 melanoma 3.5% | LOX IMVI melanoma -81.9%
inactive: SNB-19 CNS 12% | SK-MEL-28 melanoma 11.6%

CCOc1nc(-c2ccccc2)cc2c(O)c(C(=O)O)[nH]c(=O)c12
inactive: HCT-15 colon 106% | HT29 colon 104% | SNB-75 CNS 81.3% | SNB-19 CNS 94.3% | U251 CNS 104% | SK-MEL-5 melanoma 90.6% | UACC-62 melanoma 110% | LOX IMVI melanoma 95.2% | SK-MEL-28 melanoma 138%

COc1ccc(-c2cc(Nc3ccnc(N4CCOCC4)n3)on2)cc1
inactive: HCT-15 colon 20.3% | SNB-19 CNS 39% | U251 CNS 23.2% | SK-MEL-5 melanoma 19.7% | UACC-62 melanoma 60.5% | LOX IMVI melanoma 51.9% | SK-MEL-28 melanoma 69.3%
active: HT29 colon 9.4% | SNB-75 CNS -3.66%

CCOC(=O)c1sc2nc(-c3cccc(OC)c3)nc(N3CCOCC3)c2c1C
inactive: HCT-15 colon 96.4% | HT29 colon 89.9% | SNB-75 CNS 95.3% | SNB-19 CNS 89.1% | U251 CNS 86.9% | SK-MEL-5 melanoma 85.5% | UACC-62 melanoma 75.6% | LOX IMVI melanoma 94% | SK-MEL-28 melanoma 101%

Fc1ccc(CNc2cccc3[nH]c(C(F)(F)F)nc23)cc1
inactive: HCT-15 colon 98.3% | HT29 colon 104% | SNB-75 CNS 73.9% | SNB-19 CNS 79.2% | U251 CNS 80.7% | SK-MEL-5 melanoma 96.1% | UACC-62 melanoma 79.6% | LOX IMVI melanoma 99.4% | SK-MEL-28 melanoma 89%

COc1ccc(C(=O)c2sc3nc4c(c(-c5cccnc5)c3c2N)CCCC4)cc1OC
inactive: HCT-15 colon 72.8% | HT29 colon 74.3% | SNB-75 CNS 56.4% | SNB-19 CNS 71% | U251 CNS 70.2% | SK-MEL-5 melanoma 59.6% | UACC-62 melanoma 87.6% | LOX IMVI melanoma 70.2% | SK-MEL-28 melanoma 77.9%

C#CCOc1ccc2ncnc(Nc3cccc(CNC(=O)CCl)c3)c2c1
inactive: HCT-15 colon 45.2% [8.25 µM] | HT29 colon 35% [8.25 µM] | SNB-75 CNS 15.5% [8.25 µM] | SNB-19 CNS 60.7% [8.25 µM] | U251 CNS 10.1% [8.25 µM] | SK-MEL-5 melanoma 14.5% [8.25 µM] | UACC-62 melanoma 40.3% [8.25 µM] | LOX IMVI melanoma 53.9% [8.25 µM] | SK-MEL-28 melanoma 69% [8.25 µM]

O=C(COc1cccc(/C=C2\COc3ccccc3C2=O)c1)Nc1nccs1
active: HCT-15 colon -17.9% | HT29 colon -28.7% | LOX IMVI melanoma -96.8% | SK-MEL-28 melanoma -68.3%
inactive: SNB-75 CNS 77.3% | SNB-19 CNS 73.5% | U251 CNS 22.6% | SK-MEL-5 melanoma 52.3% | UACC-62 melanoma 78.2%

O=C(CN1C(=O)/C(=C/c2ccc(Cl)cc2)SC1=S)NCCCN1CCOCC1
inactive: HCT-15 colon 93.1% | HT29 colon 114% | SNB-75 CNS 92.8% | SNB-19 CNS 97.9% | U251 CNS 98.4% | SK-MEL-5 melanoma 95.7% | UACC-62 melanoma 97% | LOX IMVI melanoma 90.5% | SK-MEL-28 melanoma 101%

C#Cc1cccc(NC(=O)c2ccccc2NC(=O)C=C)c1
inactive: HCT-15 colon 104% [8.25 µM] | HT29 colon 109% [8.25 µM] | SNB-75 CNS 75% [8.25 µM] | SNB-19 CNS 94.1% [8.25 µM] | U251 CNS 100% [8.25 µM] | SK-MEL-5 melanoma 99.5% [8.25 µM] | UACC-62 melanoma 104% [8.25 µM] | LOX IMVI melanoma 97.4% [8.25 µM] | SK-MEL-28 melanoma 109% [8.25 µM]

Cc1ccc(NC(=O)/C=C/c2ccccc2)c(C(N)=O)c1
inactive: HCT-15 colon 33.6% | HT29 colon 14.1% | SNB-75 CNS 11.3% | SNB-19 CNS 40.5% | U251 CNS 28.8% | UACC-62 melanoma 44.2% | LOX IMVI melanoma 51.2% | SK-MEL-28 melanoma 33.1%
active: SK-MEL-5 melanoma 6.05%

O=C(Cc1ccccc1Nc1c(Cl)cccc1Cl)NN1C(=O)/C(=C/c2ccc(Br)cc2)SC1=S
inactive: HCT-15 colon 104% | HT29 colon 109% | SNB-75 CNS 86.4% | SNB-19 CNS 105% | U251 CNS 102% | SK-MEL-5 melanoma 98.6% | UACC-62 melanoma 101% | LOX IMVI melanoma 97.5% | SK-MEL-28 melanoma 105%

CN1CCN(c2ccc(Nc3c4ccccc4nc4ccccc34)cc2)CC1
inactive: HCT-15 colon 99.3% | HT29 colon 103% | SNB-75 CNS 96.8% | SNB-19 CNS 107% | U251 CNS 99.8% | SK-MEL-5 melanoma 102% | UACC-62 melanoma 109% | LOX IMVI melanoma 105% | SK-MEL-28 melanoma 109%

COc1ccc2c(c1)c(-c1nonc1-c1cn(C)c3ccccc13)cn2C
inactive: HCT-15 colon 25.7% | SNB-19 CNS 34.9% | U251 CNS 32.8% | SK-MEL-5 melanoma 13.3% | UACC-62 melanoma 38% | LOX IMVI melanoma 47.2% | SK-MEL-28 melanoma 63.1%
active: HT29 colon 8.38% | SNB-75 CNS -6.82%

COc1ccc(CCNc2nc3c(c(=O)n(Cc4ccc(Br)cc4)c(=O)n3C)n2C)cc1OC
inactive: HCT-15 colon 102% | HT29 colon 103% | SNB-75 CNS 84.5% | SNB-19 CNS 94.5% | U251 CNS 92% | SK-MEL-5 melanoma 68% | UACC-62 melanoma 74.8% | LOX IMVI melanoma 94.5% | SK-MEL-28 melanoma 99%

C(=N/Nc1ncc(-c2cc3cc(-c4ccccc4)ccc3o2)s1)/c1cccs1
inactive: HCT-15 colon 99.2% | HT29 colon 99.6% | SNB-75 CNS 100% | SNB-19 CNS 99.3% | U251 CNS 99.5% | SK-MEL-5 melanoma 96.8% | UACC-62 melanoma 90.7% | LOX IMVI melanoma 98.7% | SK-MEL-28 melanoma 96.1%

CCCCn1cnc2c(Sc3c([N+](=O)[O-])ncn3C)nc(N)nc21
inactive: HCT-15 colon 91.6% | HT29 colon 99.7% | SNB-75 CNS 84.3% | SNB-19 CNS 96.3% | U251 CNS 101% | SK-MEL-5 melanoma 103% | UACC-62 melanoma 88.9% | LOX IMVI melanoma 107% | SK-MEL-28 melanoma 98.8%

CCNc1ncnc2c1cnn2C1CCCO1 (stereo unspecified)
inactive: HCT-15 colon 106% | HT29 colon 119% | SNB-75 CNS 89.4% | SNB-19 CNS 105% | U251 CNS 107% | SK-MEL-5 melanoma 105% | UACC-62 melanoma 107% | LOX IMVI melanoma 111% | SK-MEL-28 melanoma 107%

COc1cccc(/C=N/NC(=O)c2ccccc2Nc2ccnc(C(F)(F)F)c2)c1O
inactive: HCT-15 colon 28.4% | HT29 colon 51.3% | SNB-75 CNS 19.6% | SNB-19 CNS 21.1% | U251 CNS 17.1% | SK-MEL-28 melanoma 23%
active: SK-MEL-5 melanoma -33.1% | UACC-62 melanoma -24.2% | LOX IMVI melanoma 4.88%

O=C(N(c1ccccc1)c1ccccc1)n1ccc2nc(Cl)nc(Cl)c21
inactive: HCT-15 colon 45.1% | HT29 colon 24.6% | SNB-75 CNS 38.3% | SNB-19 CNS 58.5% | U251 CNS 59.6% | SK-MEL-5 melanoma 64.9% | UACC-62 melanoma 51.9% | LOX IMVI melanoma 72.1% | SK-MEL-28 melanoma 80.4%

COc1ccc(C(=O)c2sc3nc(C)cc(C)c3c2N)cc1OC
inactive: HCT-15 colon 85.4% | HT29 colon 88.2% | SNB-75 CNS 84.3% | SNB-19 CNS 79.6% | U251 CNS 66% | SK-MEL-5 melanoma 93.4% | UACC-62 melanoma 80.8% | LOX IMVI melanoma 96.5% | SK-MEL-28 melanoma 101%

O=[N+]([O-])c1ccc2c(c1)Cc1cc(F)ccc1-2
inactive: HCT-15 colon 97.1% | HT29 colon 95.6% | SNB-75 CNS 92.1% | SNB-19 CNS 92.5% | U251 CNS 93.1% | SK-MEL-5 melanoma 86.4% | UACC-62 melanoma 85.2% | LOX IMVI melanoma 103% | SK-MEL-28 melanoma 107%

Cc1[nH]c(-c2ccc3cc[nH]c3c2)c2c1C(=O)CCCC2
active: SNB-75 CNS 6.65%
inactive: HCT-15 colon 30.6% | HT29 colon 27.4% | SNB-19 CNS 53.1% | U251 CNS 48.5% | SK-MEL-5 melanoma 49.6% | UACC-62 melanoma 24.8% | LOX IMVI melanoma 16.2% | SK-MEL-28 melanoma 66.2%

CN1CCN=C1c1ccc(NC(=O)c2ccc(C(=O)Nc3ccc(C4=NCCN4C)cc3)cc2)cc1
inactive: HCT-15 colon 108% | HT29 colon 98.8% | SNB-75 CNS 91.2% | SNB-19 CNS 92% | U251 CNS 93.6% | SK-MEL-5 melanoma 84.7% | UACC-62 melanoma 91.8% | LOX IMVI melanoma 94.2% | SK-MEL-28 melanoma 110%

Oc1ccc(N=Cc2ccccc2O)cc1
inactive: HCT-15 colon 120% | HT29 colon 99% | SNB-75 CNS 89.1% | SNB-19 CNS 93.1% | U251 CNS 83.3% | SK-MEL-5 melanoma 92.3% | UACC-62 melanoma 96.8% | LOX IMVI melanoma 104% | SK-MEL-28 melanoma 127%

O=C(COc1cccc(/C=C2\COc3ccc(Cl)cc3C2=O)c1)c1ccc(Cl)cc1
inactive: HCT-15 colon 82% | HT29 colon 97.7% | SNB-75 CNS 67.8% | SNB-19 CNS 90.5% | U251 CNS 87.5% | SK-MEL-5 melanoma 94.3% | UACC-62 melanoma 80.9% | LOX IMVI melanoma 76.1% | SK-MEL-28 melanoma 119%
